Laboratory results as given in PubChem BioAssay (Tox21).
Inconclusive results are not listed. The source made the active and inactive calls. Calls follow the shape of the dose curve; as a rule, active = well fitted activation curve with a large enough effect in the repeat runs; inconclusive = weak or mixed curves; inactive = flat fitted curve, though single readings scatter.

Experiment: A CellTox Green Cytotoxicity Assay to monitor cytotoxicity in HepG2 cells - 8 hour (AID 1224890); also: nearly all actives have a fitted effect of over 45% in size
Details: CellTox Green fluorescence; series mostly up to 76.8 µM; cytotoxicity increase: at the top concentration
Description: National Center for Advancing Translational Sciences [NCATS]
NIH Chemical Genomics Center [NCGC]
U.S. Environmental Protection Agency [EPA]
National Institutes of Environmental Health Sciences [NIEHS]
National Toxicology Program [NTP]
Cell-based models are critical for drug discovery. Determining the natural cytotoxic effects resulting from test compounds is an essential research activity. A CellTox Green Cytotoxicity Assay to monitor cytotoxicity in real time of continues cell culture during 40 hours of the compound treatment was used to screen Tox21 10K library compounds in HepG2 cells. CellTox Green Cytotoxicity Assay is a nonlytic, homogeneous, biofluorescent method to measure cytotoxicity in cell culture after experimental manipulation. The assay system uses a proprietary asymmetric cyanine dye that is excluded from viable cells but preferentially stains the dead cell's DNA. […] Viable cells produce no appreciable increases in fluorescence. Therefore, the fluorescence signal produced by the binding interaction with dead cell DNA is proportional to cytotoxicity.
The mixture of HepG2 cell suspension and reagents were dispensed at 600cells/6 ul/well in 1536-well tissue culture treated black solid bottom plates using a Multidrop dispenser. After the assay plates were incubated at a 37 C/5% CO2 incubator for 5 hours, 23 nL of compounds dissolved in DMSO, positive and negative controls was transferred to the assay plate by a pintool work station. The plates were incubated at 37 C for 40 hours. The fluorescence intensity were measured at 0h, 8h, 16h, 24h, 32h and 40h time points using ViewLux plate reader during compound treatment.
% is scaled to controls: 0 for no effect and ±100 for the full control effect; potency is read from the fitted curve at half-maximal effect.

Row | SMILES | cytotoxicity increase | Potency
1 | C/C=C/C(=O)CC | 6.47% [at 15.8 µM] (inactive) | 
2 | CC(C)=CCC/C(C)=C/CC/C(C)=C/CO | 8.49% (inactive) | 
3 | Nc1ccccc1S(=O)(=O)c1ccccc1 | -19.7% (inactive) | 
4 | C[Si](C)(CCCN)O[Si](C)(C)CCCN | -4.83% (inactive) | 
5 | Cn1c(=O)cc(Oc2ccc(F)cc2F)c2cnc(NCC(C)(C)O)nc21 | -2.99% (inactive) | 
6 | CCOC(=O)C(O)c1ccccc1 (stereo not given) | -11.6% [at 35.3 µM] (inactive) | 
7 | CCCOC(C(=O)OC1CCN(C)CC1)(c1ccccc1)c1ccccc1 | 14.2% [at 35.3 µM] (inactive) | 
8 | O=S(c1cc(Cl)cc(Cl)c1O)c1cc(Cl)cc(Cl)c1O | 15.5% [at 35.3 µM] (inactive) | 
9 | CC(=O)c1ccc2c(c1)N(CCCN1CCC(CCO)CC1)c1ccccc1S2 | 7.41% [at 35.3 µM] (inactive) | 
10 | COc1ccc(S(=O)(=O)N2C(=O)[C@@](c3ccccc3OC)(N3C[C@H](O)C[C@H]3C(=O)N(C)C)c3cc(Cl)ccc32)c(OC)c1 | -1.65% (inactive) | 
11 | Cc1ccccc1S(=O)(=O)O | 5.58% (inactive) | 
12 | NC(=O)C(c1ccccc1)(c1ccccc1)[C@@H]1CCN(CCc2ccc3c(c2)CCO3)C1 |  | 21.3 µM (active)
13 | O=C(O)CNCC(=O)O | 3.91% [at 6.97 µM] (inactive) | 
14 | COC(C)OC | -2.05% (inactive) | 
15 | CC(C)OC(=O)C(C)N(C(=O)c1ccccc1)c1ccc(F)c(Cl)c1 (stereo not given) | -4.01% (inactive) | 
16 | CC(=O)c1cccc([N+](=O)[O-])c1 | -1.94% (inactive) | 
17 | C=CC(=O)OCCOCCOCCOCCOC(=O)C=C |  | inactive
18 | O[C@@H](COc1cccc2ncccc12)CN1CCN(C2c3ccccc3[C@@H]3[C@H](c4ccccc42)C3(F)F)CC1 (stereo not given in full) | -11% [at 35.3 µM] (inactive) | 
19 | CCCCCC[C@@H](O)C/C=C\CCCCCCCC(=O)OC | -1.43% (inactive) | 
20 | CCCCC(CC)COC(=O)CCCCCCCCC(=O)OCC(CC)CCCC (stereo not given) | -9.72% (inactive) | 

Row | SMILES | cytotoxicity increase | Potency
21 | CC1CCC(=O)C1=O (stereo not given) | 11.4% (inactive) | 
22 | CN(C)c1ccc(C(c2ccccc2)c2ccc(N(C)C)cc2)cc1 | -9.92% (inactive) | 
23 | CCOc1ccc(N=Nc2ccc(/C=C/c3ccc(N=Nc4ccc(OCC)cc4)cc3S(=O)(=O)O)c(S(=O)(=O)O)c2)cc1 | -25.7% (inactive) | 
24 | CCO[C@H](Cc1ccc(OCCc2ccc(OS(C)(=O)=O)cc2)cc1)C(=O)O | 4.65% [at 35.3 µM] (inactive) | 
25 | COc1cc(Cl)ccc1Oc1ccc(Cl)cc1Cl | -2.55% (inactive) | 
26 | CC(C)(COC(=O)c1ccccc1)COC(=O)c1ccccc1 | 6.77% (inactive) | 
27 | c1cc(CCCc2ccncc2)ccn1 | -11% (inactive) | 
28 | COc1ccnc(CS(=O)c2nc3ccc(OC(F)F)cc3[nH]2)c1OC (stereo not given) | -11.7% [at 35.3 µM] (inactive) | 
29 | COC(C)(C)CCO | -8.72% (inactive) | 
30 | Cc1cccc(C)c1NC(=O)CN(CC(=O)O)CC(=O)O | 5.47% [at 35.3 µM] (inactive) | 
31 | Cc1ccc(C(C)OC(=O)C2(C)CCC(C(=O)O)C2(C)C)cc1 (stereo not given) | 1.21% [at 35.3 µM] (inactive) | 
32 | CCCCCCCN | 2.69% (inactive) | 
33 | c1ccc(-c2ccccn2)nc1 | 0.486% (inactive) | 
34 | CN(C)CCN(Cc1ccsc1)c1ccccn1 | -2.56% [at 35.3 µM] (inactive) | 
35 | CN1CCN(C(c2ccccc2)c2ccccc2)CC1 | 3.7% [at 35.3 µM] (inactive) | 
36 | OCc1cc(C(O)CNCCCCCCOCCCCc2ccccc2)ccc1O (stereo not given) | 20.9% [at 35.3 µM] (inactive) | 
37 | OC(C#CCN1CCCC1)(c1ccccc1)c1ccccc1 | 11.5% [at 35.3 µM] (inactive) | 
38 | NS(=O)(=O)c1ccc(N2CCCCS2(=O)=O)cc1 | 0.181% [at 35.3 µM] (inactive) | 
39 | CCOC(=O)C1=C[C@]2(CC)CCCN3CCc4c(n1c1ccccc41)[C@@H]32 | 3.01% [at 35.3 µM] (inactive) | 
40 | CNCCCN1c2ccccc2CCc2ccccc21 | 19.9% [at 35.3 µM] (inactive) | 
